# Assay results published in the OligoGym collection.
# Target: HPD
# Assay: pooled miR-30 sensor sort-seq; sequence = guide strand
# Conditions: shRNA
# Also: reference of the scale not given here.
row,Sequence,sensor-assay potency score (higher = more potent)
1,TTTCTCGTCGTAGTCCACCAGG,-0.901
2,TTTGATTACATGGCTGACCACC,-0.613
3,AACTTGTCTTGCTCTACCCAGG,-0.858
4,TATTCCGTGTGCACCTGCGTGT,-0.504
5,TTGAACAGTGAGTTGAAGTTGC,0.599
6,TTTGGTGAAGATCTGCAGGAGG,-0.36
7,TACATGGCTGACCACCTCCCGG,-1.66

# Target: HS3ST2
# Assay: as above
# Conditions: shRNA
row,Sequence,sensor-assay potency score (higher = more potent)
1,TAACAGCAGAATTATGTGCTTT,-0.0537
2,TTCTTGGAGAGTGTCTGCGTGT,-0.361
3,ATAATATCTATCATCATTGGAA,-0.218
4,TTGCTTGAACAGACTGATGAAA,-0.965
5,ATCGCTTATAATATCTATCATC,-1.47
6,TTGATTTGCCCAAGCATCGAGG,-0.341
7,TTGAGTGACAAAGTAGCTGGGC,0.674
8,TTATTTCACATGGACAAGCATG,-1.23
9,TTGTCCGTGATGAATCTCTTAA,-1.07
10,TAACACAGGTAAGTGCAGGAGA,-0.326
11,TCTTGAGTGACAAAGTAGCTGG,-0.586

# Target: HS3ST4
# Assay: as above
# Conditions: shRNA
row,Sequence,sensor-assay potency score (higher = more potent)
1,TTTGAGGCCTAGAAAATCCTGT,0.0519
2,TTGACAACTATTTATCCTCTGT,0.841
3,TTCTTTGACAGTGTCTGCGTGT,0.364
4,TTTGTTGAAATAGAAATGCTTC,-0.152
5,TGAGCCGTGATCATCTCGCTGG,-0.131
6,TAAAACATCAAGTTGAAGGGTT,0.47
7,TTTGTCACAAAGTAACTTGGAG,-0.0205
8,TTTTACTAGAACAATTCCTGGT,0.147
9,TTTACTAGAACAATTCCTGGTT,0.821
10,TTTCTTTGACAGTGTCTGCGTG,-0.405
11,TTGTCACAAAGTAACTTGGAGT,-0.395
12,TTCTGTACCACTCCAACCCCTT,-0.516

# Target: HS6ST1
# Assay: as above
# Conditions: shRNA
row,Sequence,sensor-assay potency score (higher = more potent)
1,TAGCAGGTGCACTTCTTCTGGC,-0.598
2,TTGAACGTCCGCTCGAACAGGT,-0.0201
3,TTTTTTTGTATGAATAACCAAA,-1.12
4,TAGTGTGATGCATCCACCCAGG,-0.887
5,TAGTAGAACTTCCTGGGCGTGC,-0.463
6,TGATGTAGTAGAACTTCCTGGG,0.812
7,ATGAGCATGAAGCACACCGAGC,-1.78
8,TTGAGCTCCTCGATGCGCCGGA,0.162
9,TACTTCTTCTCGTAGTGGGGGT,-0.105
10,TTGAGGTTGAACGTCCGCTCGA,-0.171
